Test [1] in a line: qHTS for Activators of Parkin Expression: LOPAC Validation Assay (NLuc Reporter) (AID 720572;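 further: 0% = DMSO and 100% = positive control compound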). In outline: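 Cells harboring the Parkin-promoter coincidence reporter were treated for 24 h at seven concentrations. NLuc output was measured sequentially after the FLuc channel and scaled between DMSO and positive control values.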
For orientation: In qHTS, concentration-response curves come from the screen itself.

A short description of test [2]: qHTS for Activators of Parkin Expression: LOPAC Validation Assay (FLuc Reporter) (AID 720573;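 further: 0% = DMSO and 100% = positive control compounds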). The method in brief: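 A neuronal cell line harbouring FLuc and NLuc reporters behind the Parkin promoter was exposed to compounds for 24 h. Firefly luciferase signal, measured after 10 min with detection reagent, was scaled to DMSO and positive-control wells.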
The target in test [3] is T1, Hexokinase-4 (Homo sapiens) + Glucokinase regulatory protein (Homo sapiens) (UniProt P35557+Q14397). Description: qHTS assay for inhibitors of recombinant human GCK-GKRP interaction: Diaphorase-coupled assay (AID 743205). The method in brief: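 Inhibitors of the GCK–GKRP complex relieve GKRP suppression of GCK, detected through a G6PDH–diaphorase cascade reducing resazurin. Human GST-GCK and FLAG-GKRP are used at 10 nM with 5 mM glucose and 0.4 mM ATP.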

Test [4] addresses T1, Hexokinase-4 (Homo sapiens) + Glucokinase regulatory protein (Homo sapiens). Description: qHTS assay for inhibitors of recombinant human GCK-GKRP interaction: ADP-Glo assay (AID 743206).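 Further: plate controls were DMSO plus enzyme for no effect and no enzyme for full effect.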 The method in brief:
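Pin-transferred compounds meet a 15 nM GST-GCK/15 nM FLAG-GKRP/2 uM S6P mix (dispense concentrations). ATP is then added to 0.4 mM final with 5 mM glucose, and the reaction runs 60 min at room temperature. ADP is quantified luminescently.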

Test [5] has the same target. Put plainly: qHTS assay for inhibitors of recombinant human GCK-GKRP interaction: HTRF assay (AID 743207).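 Further: 0% = DMSO with GCK present and -100% = DMSO wells lacking GCK.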 In outline:
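Steps: dispense GCK–GKRP complex (5 nM each, GST- and FLAG-tagged) with 2 uM S6P; pin in compounds; add XL665/Eu-cryptate-labelled antibodies; incubate 60 min at room temperature; read time-resolved FRET at 665 and 615 nm.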

Test [6] is described as follows: qHTS Assay for Identifying Gametocytocidal Compounds (AID 743244). Further: potency means the concentration at half of the fitted maximal effect.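 On max response: on the % scale 0 is the no-effect control and ±100 the full control effect; actives lower the fluorescent signal which means gametocytes are killed.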 To be noted: P. falciparum 3D7 stage III-V gametocytes, alamarBlue, 72 h; max response: stronger effect = lower value. The method in brief:
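Compounds are pinned into medium, gametocytes (stage III–V, 3D7, 20,000 cells/well) added, and plates held 72 h at 37 °C in 5% CO2. AlamarBlue follows for 24 h before fluorescence reading.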

Test [7] in a line: qHTS profiling of the MIPE4 collection as inhibitors of Plasmodium falciparum (3D7) proliferation (AID 743344; call rule not given here;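 further: scaled between DMSO vehicle wells and 0.29 µM artemisinin as full inhibition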). To be noted: P. falciparum 3D7 in erythrocytes, SYBR Green DNA fluorescence, 72 h; at 28.5 µM (top of the series) unless noted. In outline:
(§1)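 Parasite DNA was quantified by SYBR Green I fluorescence (ex 485, em 535 nm) after overnight lysis in saponin/Triton buffer at room temperature. Cultures at 0.3% parasitemia and 2.5% hematocrit were first exposed to compound for 72 h at 37 C; signals were normalised to artemisinin (0.29 uM) and vehicle wells.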

The nature of test [8]: qHTS profiling of the MIPE4 collection as inhibitors of Plasmodium falciparum (DD2) proliferation (AID 743345; call rule not given here). To be noted: P. falciparum Dd2 in erythrocytes, SYBR Green DNA, 72 h; at 28.5 µM (top of the series) unless noted. In outline: as §1
Test [9] in a line: qHTS profiling of the MIPE4 collection as inhibitors of Plasmodium falciparum (DD2) proliferation (Rep 2) (AID 743346; call rule not given here). To be noted: P. falciparum Dd2 in erythrocytes, SYBR Green DNA, 72 h; at 28.5 µM (top of the series) unless noted. In outline:
as §1

Test [10] in a line: qHTS profiling of the MIPE4 collection as inhibitors of Plasmodium falciparum (HB3) proliferation (AID 743347; call rule not given here;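 further: plate controls were DMSO vehicle wells for no effect and artemisinin wells for full effect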). To be noted: P. falciparum HB3 in erythrocytes, SYBR Green DNA, 72 h; at 28.5 µM (top of the series) unless noted. In outline: as §1
Test [11] concerns the target Arylsulfatase A (Homo sapiens) (UniProt P15289). Put plainly: qHTS screen for enhancers of Arylsulfatase A (ASA1): LOPAC Validation Assay (AID 720538). Further: 0% is about no effect. In outline: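 First, ASA-I179S fibroblasts from an MLD patient adhered for 6 hrs. Next, compounds were added for 48h. Then pNCS substrate (0.5mM final) with lysis buffer reacted 14h at room temperature before NaOH stop and fluorescence measurement.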

Test [12] is described as follows: qHTS assay for small molecule agonists of the antioxidant response element (ARE) signaling pathway measured by Nrf2-dependant transcriptional activity (AID 720636; active means well fitted curve in the direction sought with a large enough effect in the repeat runs; an effect the other way counts as inactive or inconclusive; further: potency means the concentration at half of the fitted maximal effect). In outline: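 Nrf2-dependent transcription read as ONE-Glo luciferase signal from ARE-luc HepG2 reporter cells after 16 hr compound treatment at 37 C, 5% CO2, in assay medium with 1% dialyzed FBS.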

Test [13] in a line: qHTS assay for small molecule agonists of the antioxidant response element (ARE) signaling pathway measured by Nrf2-dependant transcriptional activity - cell viability counter screen (AID 720653; active means well fitted curve in the direction sought with a large enough effect in the repeat runs; an effect the other way counts as inactive or inconclusive; further: potency means the concentration at half of the fitted maximal effect; on max response: on the % scale 0 is the no-effect control and ±100 the full control effect). To be noted: ARE-bla HepG2 viability, CellTiter-Glo ATP luminescence, 16 h; max response: stronger effect = lower value. The method in brief:
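ARE-bla HepG2 cells (2,000/well) rested 5 hrs at 37C/5% CO2, then exposed to compounds in DMSO for 16 hrs. Viability was read in the same wells as intracellular ATP by luminescence, 30 min at room temperature after reagent addition.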

Test [14] can be described thus: qHTS assay for cell viability of HEK293 cells (AID 743288). Further: nearly all actives have a fitted effect of over 50% in size. Further: potency means the concentration at half of the fitted maximal effect. On max response: on the % scale 0 is the no-effect control and ±100 the full control effect. To be noted: ATP luminescence (CellTiter-Glo), 18 h; max response: stronger effect = lower value. The method in brief:
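Quantitative high-throughput screen: compounds were pinned onto parental HEK293 cells (2,000 per well) after a minimum 5 h settling at 37 C, incubated 18 h at 37 C, and intracellular ATP measured by luciferase luminescence.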

Test [15] in a line: qHTS assay for small molecule antagonists of the retinoid-related orphan receptor gamma (ROR-gamma) signaling pathway - cell viability counter screen (AID 720652; active means well fitted curve in the direction sought with a large enough effect in the repeat runs; an effect the other way counts as inactive or inconclusive;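 further: compound exposure lasted 16 hr before ATP read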; further: potency means the concentration at half of the fitted maximal effect). In outline: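 Steps: seed CHO cells bearing TET-inducible ROR and ROR response element-luciferase; rest 5 hr at 37 C; add compound, then doxycycline; incubate 16 hr; add CellTiter-Glo and read luminescence as ATP-based viability.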

The nature of test [16]: qHTS assay for cell viability of the p53RE-bla HCT-116 cell line (AID 743292). Further: nearly all actives have a fitted effect of over 55% in size. Further: potency means the concentration at half of the fitted maximal effect. In outline:
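ATP-based luminescent viability (CellTiter-Glo, 30 min RT) after 16 h compound treatment at 37 C of p53RE-bla HCT-116 cells, seeded at 4,000 cells/well and rested 5 h before dosing.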

Test [17] in a line: qHTS profiling for inhibitors of Plasmodium falciparum (3D7) proliferation (AID 743322).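 Further: infected erythrocytes exposed to compound for 72 h before lysis; 100% = DMSO vehicle wells and 0% = 0.29 µM artemisinin.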 To be noted: P. falciparum 3D7 proliferation; at 28.7 µM (top of the series). In outline:
as §1

The nature of test [18]: qHTS profiling for inhibitors of Plasmodium falciparum (HB3) proliferation (AID 743324).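 Further: 100% = DMSO vehicle wells and 0% = artemisinin-treated control wells.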 To be noted: Plasmodium falciparum HB3 blood-stage proliferation; at 28.7 µM (top of the series). In outline: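 SYBR Green fluorescence (485 ex/535 em) of lysed cultures, incubated overnight at room temperature in the dark, quantifies parasite DNA. Infected erythrocytes at 0.3% parasitemia and 2.5% hematocrit were exposed 72 h; values normalized to DMSO and 0.29 uM artemisinin controls.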

15 compounds from PubChem BioAssay (NCATS) can be followed below.

“And” between values parts separate entries of the source, which are not always exact repeats. Equal entries are not always repeated. Inconclusive results are not listed. Some structures have more than one record in an assay (separate samples or runs), and their calls can disagree. The source made the active and inactive calls. Unless noted, the call rests on the fitted dose curve; in most records, active means well fitted curve in the direction sought with a large enough effect; inconclusive means small, poorly fitted or top-dose-only effect, or another doubt; inactive means no such curve, though single readings can be large; an effect the other way counts as inactive or inconclusive.

Chain of Arylsulfatase A (Homo sapiens) (P15289 whole entry, looked up): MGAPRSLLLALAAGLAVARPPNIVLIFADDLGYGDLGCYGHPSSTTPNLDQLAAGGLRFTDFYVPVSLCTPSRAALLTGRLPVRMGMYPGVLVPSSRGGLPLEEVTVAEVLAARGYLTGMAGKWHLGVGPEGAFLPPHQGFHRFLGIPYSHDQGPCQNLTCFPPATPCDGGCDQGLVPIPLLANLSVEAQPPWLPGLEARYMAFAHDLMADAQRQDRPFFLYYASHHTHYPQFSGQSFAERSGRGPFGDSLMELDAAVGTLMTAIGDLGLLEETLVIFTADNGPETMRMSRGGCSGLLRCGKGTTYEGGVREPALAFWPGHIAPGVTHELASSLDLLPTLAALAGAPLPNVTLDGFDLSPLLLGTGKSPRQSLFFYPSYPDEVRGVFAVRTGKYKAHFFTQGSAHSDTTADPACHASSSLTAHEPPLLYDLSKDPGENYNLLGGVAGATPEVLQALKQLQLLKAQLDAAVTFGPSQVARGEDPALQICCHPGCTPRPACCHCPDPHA
T1 sequence (P35557 whole entry, looked up): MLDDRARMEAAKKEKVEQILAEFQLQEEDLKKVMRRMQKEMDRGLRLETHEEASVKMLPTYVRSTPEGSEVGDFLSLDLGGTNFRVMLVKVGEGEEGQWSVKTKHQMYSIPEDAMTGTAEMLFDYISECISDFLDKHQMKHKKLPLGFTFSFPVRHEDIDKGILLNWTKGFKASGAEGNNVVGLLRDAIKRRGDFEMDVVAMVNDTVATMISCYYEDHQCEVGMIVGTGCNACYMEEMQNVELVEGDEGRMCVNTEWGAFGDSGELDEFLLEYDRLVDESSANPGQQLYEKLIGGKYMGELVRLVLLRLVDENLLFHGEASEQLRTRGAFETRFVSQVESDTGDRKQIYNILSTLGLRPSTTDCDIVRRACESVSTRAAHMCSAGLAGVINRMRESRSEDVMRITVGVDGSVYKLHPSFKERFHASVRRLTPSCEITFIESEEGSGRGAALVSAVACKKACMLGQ
T1 sequence (Q14397 whole entry, looked up): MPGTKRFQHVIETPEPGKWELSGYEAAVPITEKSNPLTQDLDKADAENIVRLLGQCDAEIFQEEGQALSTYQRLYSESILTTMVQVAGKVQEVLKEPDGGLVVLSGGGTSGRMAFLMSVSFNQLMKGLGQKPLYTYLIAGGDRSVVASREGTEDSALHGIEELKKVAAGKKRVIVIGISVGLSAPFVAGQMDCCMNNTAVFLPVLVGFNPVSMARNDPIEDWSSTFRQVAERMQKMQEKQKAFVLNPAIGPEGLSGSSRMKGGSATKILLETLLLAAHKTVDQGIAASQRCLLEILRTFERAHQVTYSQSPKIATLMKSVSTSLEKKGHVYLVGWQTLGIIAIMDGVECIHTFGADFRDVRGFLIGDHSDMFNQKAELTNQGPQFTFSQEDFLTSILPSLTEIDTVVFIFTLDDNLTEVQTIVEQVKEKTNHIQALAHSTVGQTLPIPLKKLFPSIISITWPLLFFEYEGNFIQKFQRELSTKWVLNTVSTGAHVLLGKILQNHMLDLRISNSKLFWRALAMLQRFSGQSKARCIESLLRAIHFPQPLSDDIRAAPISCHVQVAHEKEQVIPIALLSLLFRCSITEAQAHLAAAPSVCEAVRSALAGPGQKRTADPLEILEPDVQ

Take `COc1ccc(C(CN(C)C)C2(O)CCCCC2)cc1` (stereo unspecified): the compound was called inactive in test [1], in [2], in [3], in [4] and in test [5]. In addition, the max response in test [6] is 4.64% (inactive) and 5.5% (inactive). The compound also had a parasite growth, % of DMSO control in [7] of 21.1%. For the same compound, the parasite growth remaining, % of DMSO control (lower = more inhibition) in [8] was determined as 58.9%. Also, the parasite growth, % of control (lower = inhibition) in test [9] worked out at 42.9%. Besides, the growth, % of control in [10] was determined as 60.2%.
As to `O=c1[nH]c2ccccc2n1C1CCN(CCCC(c2ccc(F)cc2)c2ccc(F)cc2)CC1`, the Potency result in test [11] and in test [12] was “inactive” throughout. The Potency in [13] and in [14] was 50.1 µM (active) in each case. The result in test [3], in [4] and in [5] was inactive.
Regarding `CC(=O)[C@H]1CC[C@H]2[C@@H]3CC[C@H]4C[C@H](O)CC[C@]4(C)[C@H]3C(=O)C[C@]12C`, the Potency entry in [11] was “inactive”. Besides, the call in [1], in test [2], in [3], in test [4] and in test [5] was inactive. Moreover, in test [6], the max response is -4.24% (inactive) and 9.55% (inactive).
Regarding `OCCOc1ccccc1`, the Potency result in [12], in test [15] and in test [16] was “inactive” each time. Besides, the max response was -0.196% (inactive) and 2.04% (inactive) and -9.12% (inactive) in [13]; 3.27% (inactive) and 3.36% (inactive) in [6]; -3.53% (inactive) and -2.57% (inactive) and -13.5% (inactive) in test [14].
As for `CC[C@@H](CO)NC(=O)[C@@H]1C=C2c3cccc4c3c(cn4C)C[C@H]2N(C)C1`, in [11], the Potency entry was “inactive”. For the same compound, the compound was called inactive in test [1], in test [2], in [4] and in test [5]. In addition, in test [6], the max response was 1.36% (inactive).
Take `CCCN1CCC[C@@H]2Cc3[nH]ncc3C[C@H]21`: the Potency entry in [11] was “inactive”. The compound was called inactive in test [1], in test [2], in test [3], in [4] and in test [5]. The max response in [6] was -4.72% (inactive) and 8.32% (inactive) and 17.4% (inactive).
`Oc1cccc2cccnc12`: the Potency in [12] was 42.2 µM (active); in test [6] it was 11.2 µM (active) and 25.1 µM (active). For the same compound, the Potency result in test [15] and in test [16] was “inactive” throughout. Besides, the max response in test [13] was -16.3% (inactive); in [14], -19.7% (inactive).
Turning to `CC(COc1ccccc1)N(CCCl)Cc1ccccc1` (stereo unspecified), in [15], the Potency was 42.2 µM (active). Further, the results for the max response in [13] and in test [6] were -12.5% (inactive) and 3.46% (inactive), respectively. In test [10], this compound registered a growth, % of control of 91.2%.
`O=NN(CCCl)C(=O)NCCCl`: the Potency result in [11] is “inactive”. Further, the parasite growth, % of DMSO control in test [7] is 95.8%. The parasite growth remaining, % of DMSO control (lower = more inhibition) in test [8] worked out at 102%. Further, in [9], the parasite growth, % of control (lower = inhibition) is 150%. This compound returned a growth, % of control in test [10] of 83.1%.
Consider `CC(C)(C)CC(C)(C)c1ccc(O)cc1`, for which the Potency result in test [12] and in test [16] was “inactive” in each case. The max response is -9.38% (inactive) in test [13]; -7.21% (inactive) and 8.2% (inactive) in test [6]; -15.6% (inactive) in test [14].
In the case of `CCOP(=S)(OCC)Oc1cc(C)nc(C(C)C)n1`, the Potency entry in test [12], in test [15] and in test [16] was “inactive” in each case. Further, the max response is 0.528% (inactive) and 11.7% (inactive) in test [13]; 18.9% (inactive) in test [6]; 0.702% (inactive) and -4.39% (inactive) in [14].
Regarding `Oc1cc(Cl)ccc1Oc1ccc(Cl)cc1Cl`, in test [12], the Potency result is “inactive”. Besides, the max response in test [13] was -9.95% (inactive). In test [17], this compound registered a remaining parasite growth % (stronger effect = lower value) of 0.738%. This compound returned a remaining proliferation (% of control), lower = more inhibition in test [18] of 1.17%. The compound also gave a parasite growth, % of DMSO control in test [7] of 6.59%. In [8], the parasite growth remaining, % of DMSO control (lower = more inhibition) amounted to 8.79%. For the same compound, the parasite growth, % of control (lower = inhibition) in test [9] is 20.6%. For the same compound, in [10], the growth, % of control is 5.41%.
As to `NCC1(CC(=O)O)CCCCC1`, in test [11], the Potency entry was “inactive”. Moreover, the compound was called inactive in test [1], in test [2], in [3], in test [4] and in [5]. The max response in test [6] was 10.3% (inactive). In test [7], this compound came in with a parasite growth, % of DMSO control of 58.3%. Besides, the parasite growth remaining, % of DMSO control (lower = more inhibition) in [8] came out at 87.6%. Also, the parasite growth, % of control (lower = inhibition) in [9] was determined as 75.9%. Besides, in [10], the growth, % of control stood at 94.9%.
As for `Oc1ccccc1-c1ccccc1`, the Potency result in test [12] and in test [15] was “inactive” in each case. Further, the Potency was 251 µM (active) in test [13]; 891 µM (active) in test [14]; “inactive and 708 µM (active)” in [16]. Moreover, the max response in test [13] is -12.4% (inactive) and -2.58% (inactive) and -3.94% (inactive); in test [14], -4.38% (inactive) and -13.9% (inactive) and 2.52% (inactive).
As for `Cc1cccc(C)c1NC1=NCCCS1`, the result in [1], in test [2], in test [3], in test [4] and in test [5] was inactive. The max response in test [6] is 0.533% (inactive) and 4.4% (inactive).
